Experimental findings from PubChem BioAssay are described below.

Test [1] in a line: stimulators of nuclear beta-catenin in C2C12, primary screen, imaging, WNT3A-conditioned medium, mouse C2C12, NPC library (AID 1117326; in the data active means nuclear beta-catenin stimulation mostly above about 4.2%, no sharp cut-off; inactive means mostly below about 10%). The settings on record: stronger effect = higher value.
The nature of test [2]: stimulators of insulin release from INS-1E, primary screen, cell-based, 5 mM glucose, NPC library (AID 1117329;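 active means compound raises insulin release from rat beta cells at 5 mM glucose, no numeric limit stated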). The settings on record: rat INS-1E insulin secretion, at 10 µM, stronger effect = higher value.
The nature of test [3]: growth inhibition of GSK3B-pretreated HCT116 cells – cell-based, CellTiter-Glo, 0.2 to 20 µM (AID 1117336;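 active means compounds lowering colon cancer cell viability after pretreatment blocking the GSK3B kinase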). The settings on record: HCT116 viability after GSK3B inhibitor, at 20 µM, stronger effect = higher value.
Test [4] can be described thus: inhibition of endothelial tube formation, primary screen, imaging, VEGF stimulated, CD31 staining, tube area, NPC library (AID 1117340;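 active means compound that reduces growth-factor-driven endothelial tube area in a mixed cell culture, no cutoff stated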). The settings on record: VEGF-stimulated ADSC/ECFC co-culture, at 10 µM, stronger effect = higher value.
The nature of test [5]: glucagon-like peptide 1 release enhancers, primary assay, NCI-H716 cell line, NPC library (AID 1117341;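 active means compound raises GLP1 secretion from the human gut endocrine cells, with no numeric limit stated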). The settings on record: NCI-H716 cells, at 10 µM, stronger effect = higher value.
Test [6] can be described thus: HCT116 colon cancer cell growth inhibition, primary screen, CellTiter-Glo luminescence, NPC library (AID 1117342;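 active means compounds that lower survival of HCT116 colon cancer cells in the luminescence readout, no numeric limit stated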). The settings on record: at 20 µM (top of the series).
Test [7] in a line: CellTiter-Glo luminescent readout of SW480 viability loss, NPC library primary (AID 1117343;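 active means compounds that lower viability of the colon cancer cells in the luminescence readout, with no numeric limit stated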). The settings on record: CellTiter-Glo luminescence; at 20 µM (top of the series).
Test [8] is described as follows: decreased DLD-1 cellular survival, CellTiter-Glo luminescent readout, NPC compound collection, primary HTS (AID 1117346;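 active means compounds that lower survival of DLD-1 colon cancer cells in the luminescence readout, no cutoff given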). The settings on record: DLD-1 viability, CellTiter-Glo luminescence; at 20 µM (top of the series).
Test [9] has as its target 6-phosphogluconate dehydrogenase, decarboxylating (Homo sapiens) (UniProt P52209). Kind of test: 6PGD enzyme inhibitors, primary screen, biochemical, human, recombinant enzyme, NADPH absorbance (AID 1159550;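 active means at least 20% inhibition of 6-phosphogluconate dehydrogenase activity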). The settings on record: recombinant 6PGD, NADPH absorbance 341 nm; at 10 µM; stronger effect = higher value.
The nature of test [10]: differential killing of epithelial or mesenchymal cells, primary screen, imaging, PC-3E GFP, TEM4-18 mCherry, co-culture (AID 1345086;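 active means compounds killing one labelled cell type while sparing the other, by normalised counts and ratio limits, not self-fluorescent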;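 on all read-outs here: cells exposed to compound for 72 h before imaging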;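 on red/green cell ratio (normalised): normalised mesenchymal count divided by normalised epithelial count so high means epithelial killing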). The settings on record: imaging cell counts, at 1 µM; for red/green cell ratio (normalised): actives lie on both sides, counts scaled to control wells, 1 = unselective.
The nature of test [11]: sensitizers of A549 cells to miR-34 induction, primary screen, imaging, A549 dox-inducible miR-34, nuclei and caspase counts (AID 1347080;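 active means compounds whose cell count with miR-34 switched on is under 0.7 times the count with it off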). The settings on record: A549 miR-34 inducible, Hoechst nuclei count, 48 h.
Test [12] can be described thus: survival rescue of mitochondrial mutant cells in low glucose, primary screen, MELAS cybrids, Rieske KO mouse fibroblasts, CellTiter-Glo (AID 1508586;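 active means mean z-score across replicates of 1.96 or higher in either the MELAS or the Rieske mutant cell line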;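 further: z relative to plate mean and SD of compound and empty wells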).
Test [13] deals with NAD(+) hydrolase SARM1 (Homo sapiens) (UniProt Q6SZW1). Briefly: SARM1 TIR NADase inhibitors, cell lysate, NAD-Glo luminescence (AID 1508614;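 active means compound whose remaining NAD level is above about 45 nM, limit read from the data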). The settings on record: SAM-TIR HEK293T lysate NADase, at 1 µM, stronger effect = higher value.
The test system of test [14] is F380Y. Briefly: modulators of BK channel variants, profiling panel, selectivity assay, cell-based, U2OS BacMam, thallium flux, beta subunits (AID 1259406).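 Further: initial slope of Thallos dye fluorescence rise after thallium is added; log ratio against the mean of 0.3% DMSO vehicle wells on the same plate.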 The settings on record: at 30 µM.
The subject of test [15] is F380Y/beta2Delta. The test is described as above. The settings on record: at 30 µM.
For test [16], the target named is Calcium-activated potassium channel subunit alpha-1 (Homo sapiens) + Leucine-rich repeat-containing protein 26 (Homo sapiens) (UniProt Q12791+Q2I0M4). Described as above. The settings on record: F380Y/Slo1WT/gamma1, at 30 µM.
Test [17] deals with R275C. The description is as above. The settings on record: at 30 µM.
Test [18] deals with R275C/beta1. The test is described as above. The settings on record: at 30 µM.
The subject of test [19] is R275C/beta2Delta. The test is described as above. The settings on record: at 30 µM.
The target of test [20] is Mitogen-activated protein kinase 7 (Homo sapiens) (UniProt Q13164). Kind of test: ERK5 transactivation activators in reporter cells, primary screen, cell-based, HTS (AID 1508626;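 active means luciferase signal above three times the same-plate solvent-only control wells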;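 further: luciferase driven by Gal4-ERK5 fusion binding five Gal4 sites before minimal TATA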). The settings on record: HeLa Gal4-ERK5 transactivation, 18 h, at 5 µM, stronger effect = higher value.
The mark [21] stands for this setting: measured here: epithelial PC-3E GFP cell survival.
[22] abbreviates: measured here: mesenchymal TEM4-18 mCherry cell survival.
[23] abbreviates: stronger effect = lower value, cell number ratio, induced over uninduced.
[24] abbreviates: measured here: relative caspase fold change +Dox/-Dox.
Setting [25] is: measured here: total cells with miR-34 induction, stronger effect = lower value.
[26] abbreviates: measured here: total cells without miR-34 induction.
The mark [27] stands for this setting: MELAS cybrid survival, CellTiter-Glo 48 h, stronger effect = higher value.
Setting [28] is: Rieske KO mouse fibroblast survival, CellTiter-Glo 72 h.

Several values for one entry are separate records, joined by “and”; a condition that tells them apart may be missing. Equal entries are not always repeated. Activity calls are given as the source filed them.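 How the source made its calls, unless noted: active means thallium flux through the channel raised or lowered by more than 3 SD from vehicle-only wells, actives on both sides; inactive means the rest.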

Chain of 6-phosphogluconate dehydrogenase, decarboxylating (Homo sapiens) (P52209 whole entry, looked up): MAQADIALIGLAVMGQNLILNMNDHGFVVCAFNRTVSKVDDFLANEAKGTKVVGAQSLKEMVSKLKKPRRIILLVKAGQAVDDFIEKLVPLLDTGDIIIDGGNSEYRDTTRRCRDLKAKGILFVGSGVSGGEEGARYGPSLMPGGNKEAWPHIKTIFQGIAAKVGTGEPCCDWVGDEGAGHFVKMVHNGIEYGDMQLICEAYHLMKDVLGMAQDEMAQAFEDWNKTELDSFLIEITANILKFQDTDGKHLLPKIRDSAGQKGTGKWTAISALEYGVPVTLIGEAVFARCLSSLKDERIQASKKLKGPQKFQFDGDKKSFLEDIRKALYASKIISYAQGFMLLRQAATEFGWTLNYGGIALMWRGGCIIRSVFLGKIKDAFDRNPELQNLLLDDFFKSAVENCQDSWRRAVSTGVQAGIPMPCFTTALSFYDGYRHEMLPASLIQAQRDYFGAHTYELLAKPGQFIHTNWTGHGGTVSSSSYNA
Chain of Calcium-activated potassium channel subunit alpha-1 (Homo sapiens) + Leucine-rich repeat-containing protein 26 (Homo sapiens) (Q2I0M4 whole entry, looked up, one chain of several): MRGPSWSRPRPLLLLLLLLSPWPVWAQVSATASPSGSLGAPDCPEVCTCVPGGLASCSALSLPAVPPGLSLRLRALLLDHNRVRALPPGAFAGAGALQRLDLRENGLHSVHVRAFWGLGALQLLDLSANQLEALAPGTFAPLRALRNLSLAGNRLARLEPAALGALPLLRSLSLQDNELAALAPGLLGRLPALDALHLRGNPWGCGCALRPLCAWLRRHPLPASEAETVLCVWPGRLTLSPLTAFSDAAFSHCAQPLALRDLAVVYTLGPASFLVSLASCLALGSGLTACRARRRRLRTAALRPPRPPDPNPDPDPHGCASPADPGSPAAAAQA
Chain of Mitogen-activated protein kinase 7 (Homo sapiens) (Q13164 whole entry, looked up, the tested form may be a part): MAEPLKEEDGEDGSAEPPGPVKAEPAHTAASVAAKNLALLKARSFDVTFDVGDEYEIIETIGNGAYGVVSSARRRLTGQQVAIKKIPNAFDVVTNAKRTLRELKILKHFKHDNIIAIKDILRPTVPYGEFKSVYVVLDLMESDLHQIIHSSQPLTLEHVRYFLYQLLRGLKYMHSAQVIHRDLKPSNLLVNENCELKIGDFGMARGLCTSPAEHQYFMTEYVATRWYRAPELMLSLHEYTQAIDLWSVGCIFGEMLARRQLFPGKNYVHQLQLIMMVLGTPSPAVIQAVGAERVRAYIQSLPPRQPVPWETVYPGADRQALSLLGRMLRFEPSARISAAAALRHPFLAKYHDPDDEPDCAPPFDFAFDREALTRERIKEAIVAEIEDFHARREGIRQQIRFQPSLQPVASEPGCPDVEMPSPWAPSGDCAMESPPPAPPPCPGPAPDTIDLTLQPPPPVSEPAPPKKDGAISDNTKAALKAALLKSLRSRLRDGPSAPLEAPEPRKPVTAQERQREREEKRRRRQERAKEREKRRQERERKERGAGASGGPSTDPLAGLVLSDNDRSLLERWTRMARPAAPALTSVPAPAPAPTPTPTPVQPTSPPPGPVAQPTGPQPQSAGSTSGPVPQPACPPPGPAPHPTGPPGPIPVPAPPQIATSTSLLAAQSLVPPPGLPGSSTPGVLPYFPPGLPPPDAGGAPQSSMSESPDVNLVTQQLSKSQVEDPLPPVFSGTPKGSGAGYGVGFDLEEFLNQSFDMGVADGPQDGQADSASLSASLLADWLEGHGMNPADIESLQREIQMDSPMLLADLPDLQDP
Chain of NAD(+) hydrolase SARM1 (Homo sapiens) (Q6SZW1 whole entry, looked up): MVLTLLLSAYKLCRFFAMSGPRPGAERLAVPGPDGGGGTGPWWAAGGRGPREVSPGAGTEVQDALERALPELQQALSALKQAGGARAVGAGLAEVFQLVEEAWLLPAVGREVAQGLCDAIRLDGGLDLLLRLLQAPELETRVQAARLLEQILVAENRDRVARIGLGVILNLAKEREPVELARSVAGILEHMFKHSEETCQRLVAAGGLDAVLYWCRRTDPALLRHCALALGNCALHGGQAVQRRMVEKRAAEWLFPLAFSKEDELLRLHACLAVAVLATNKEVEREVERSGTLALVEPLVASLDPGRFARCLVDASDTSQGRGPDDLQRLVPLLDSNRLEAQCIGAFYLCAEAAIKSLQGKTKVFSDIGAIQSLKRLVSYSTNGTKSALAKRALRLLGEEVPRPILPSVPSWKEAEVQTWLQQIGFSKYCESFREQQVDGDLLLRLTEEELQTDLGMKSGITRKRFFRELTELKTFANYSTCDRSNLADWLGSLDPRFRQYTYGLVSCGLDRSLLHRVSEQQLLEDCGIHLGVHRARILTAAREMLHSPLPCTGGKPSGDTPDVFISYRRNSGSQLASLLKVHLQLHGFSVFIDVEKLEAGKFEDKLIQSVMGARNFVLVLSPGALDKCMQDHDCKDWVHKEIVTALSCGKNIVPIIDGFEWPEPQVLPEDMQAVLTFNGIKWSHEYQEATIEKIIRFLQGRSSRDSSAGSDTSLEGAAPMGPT

Regarding `CN(C)CCC[C@@]1(c2ccc(F)cc2)OCc2cc(C#N)ccc21`, the nuclear beta-catenin stimulation in test [1] (at 10 µM) is 2.2% (inactive); in test [1] (stimulation, at 2 µM), -0.7%. For the same compound, in [2], the insulin secretion stimulation is 31.7% (active). Also, in test [3], the viability decrease is 4.6% (inactive). Moreover, the tube area decrease in test [4] is 3.6% (inactive). Moreover, in test [5], the GLP1 secretion stimulation is 10.5% (inactive). For the same compound, the inhibition of viability in test [6] is -13.4% (inactive). Also, the viability decrease (inhibition) was 66.3% (active) in test [7] and 24.4% (inactive) in test [8]. Further, the inhibition in test [9] was 8.36% (inactive). Besides, the red/green cell ratio (normalised) in test [10] was 0.99 (inactive). For the same compound, the normalised cell number is 1.13 in [10] (setting [21]) and 1.12 in test [10] (setting [22]). The fold change in test [11] (setting [23]) is 1.02 (inactive) and 0.891 (inactive); in [11] (setting [24]), 2.21 and 1.15. Besides, the cell count in [11] (setting [25]) is 9600 and 9400; in test [11] (setting [26]), 9420 and 10600. Besides, the z-score in test [12] (setting [27]) is -0.471 (inactive) and -0.676 (inactive); in test [12] (setting [28]) it was -0.0102 and -1.12. Further, the remaining NAD in test [13] was 10 nM (inactive). The log fold change Tl+ flux in test [14] was 0.0406 (inactive); in test [15], 0.0188 (inactive); in [16] it was -0.0413 (inactive); in test [17], -0.0846 (inactive); in test [18] it was 0.0547 (inactive); in [19], 0.0841 (inactive).

For `OC(CCN1CCCCC1)(c1ccccc1)C1CCCCC1` (configuration not stated), the nuclear beta-catenin stimulation in test [1] (at 10 µM) was -1.1% (inactive); in test [1] (stimulation, at 2 µM), 7.5%. For the same compound, in test [2], the insulin secretion stimulation is 12.4% (inactive). Also, the viability decrease in test [3] was -59.3% (inactive). Moreover, the tube area decrease in test [4] was 5% (inactive). Besides, the GLP1 secretion stimulation in test [5] was 3.3% (inactive). The inhibition of viability in test [6] is 34.2% (inactive). Besides, the viability decrease (inhibition) in test [7] is 67.1% (active); in [8], 18.6% (inactive). Further, in [9], the inhibition is 5.23% (inactive). Besides, the red/green cell ratio (normalised) in test [10] is 1.08 (inactive). Besides, the normalised cell number in [10] (setting [21]) came to 0.92; in [10] (setting [22]), 1. The z-score in test [12] (setting [27]) is 0.423 (inactive); in [12] (setting [28]) it was 0.169. The remaining NAD in [13] was 10 nM (inactive). For the same compound, in test [20], the luciferase signal is 56 AU (inactive). Besides, the log fold change Tl+ flux in test [14] was 0.0654 (inactive); in [15], -0.0109 (inactive); in test [16], -0.0285 (inactive); in [17], -0.119 (active); in [18], 0.105 (inactive); in test [19] it was -0.0882 (inactive).

Consider `Cc1onc(-c2ccccc2)c1-c1ccc(S(N)(=O)=O)cc1`, for which the nuclear beta-catenin stimulation was 1.5% (inactive) in test [1] (at 10 µM) and 1.6% in test [1] (stimulation, at 2 µM). Moreover, the insulin secretion stimulation in test [2] was -0.9% (inactive). The viability decrease in test [3] was -37.3% (inactive). Further, the tube area decrease in [4] was 32.7% (inactive). Further, in test [5], the GLP1 secretion stimulation is 4.8% (inactive). In test [6], the inhibition of viability was 33.5% (inactive). The values for the viability decrease (inhibition) in [7] and in test [8] were 54% (active) and 32.5% (inactive), respectively. In addition, in [9], the inhibition was -1.63% (inactive). For the same compound, the fold change is 0.904 (inactive) and 0.903 (inactive) in test [11] (setting [23]); 1.68 and 0.72 in test [11] (setting [24]). Moreover, the cell count in [11] (setting [25]) was 8880 and 8040; in [11] (setting [26]), 9820 and 8900. Moreover, the z-score in test [12] (setting [27]) is -0.154 (inactive) and 0.659 (inactive); in test [12] (setting [28]), -0.131 and 0.628. The luciferase signal in [20] was 64 AU (inactive). Also, the log fold change Tl+ flux was 0.0649 (inactive) in [14]; 0.0548 (inactive) in test [15]; 0.00659 (inactive) in [16]; 0.0179 (inactive) in test [17]; 0.0767 (inactive) in [18]; 0.0842 (inactive) in test [19].
